Assay results as given in PubChem BioAssay.
Active and inactive are the calls of the source. Unless noted, how the calls were made is not given here.

Legend:
[1] = compounds binding Alexa647 anti-His antibody – biochemical, small-molecule microarray, 635 nm fluorescence, artefact control for SMM control protein annotation, primary screen (AID 1128); details: higher = more signal;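 further: score merges feature fluorescence with signal-to-noise for each printed compound spot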
[2] = system: Human papillomavirus type 1a E7 protein (residues 1-88); assay: HPV1a E7 small-molecule binders, primary screen, biochemical, small-molecule microarray, residues 1-88, 635 nm (AID 1129); details: small-molecule microarray binding, fluorescence 635 nm; higher = more signal
[3] = molecular target: Focal adhesion kinase 1 (Homo sapiens) (UniProt Q05397); assay: PTK2 protein binding on printed compound slides – biochemical, small-molecule microarray, 635/667 nm fluorescence, BSA, DTT, primary screen (AID 1130); details: 635 nm fluorescence, higher = more signal;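 further: composite of spot emission at 667 nm and signal to noise over triplicate slides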
[4] = system: Fibrinogen (Alexa647-labelled); assay: Alexa647-fibrinogen binding to printed small molecules – biochemical, small-molecule microarray, 635/667 nm fluorescence, artefact control for SMM control-protein annotation, profiling panel (AID 1131); details: fibrinogen-A647 binding fluorescence, higher = more signal;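 further: z-score merges 667 nm fluorescence with per-spot signal-to-noise over triplicate slides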
[5] = molecular target: Follistatin (Homo sapiens) (UniProt P19883); assay: FST protein binding to printed compounds – biochemical, small-molecule microarray, 635/667 nm fluorescence, primary screen (AID 1132); details: 635 nm fluorescence, higher = more signal
[6] = molecular target: Fibroblast growth factor 2 (Homo sapiens) (UniProt P09038); assay: basic fibroblast growth factor binding to printed compounds – biochemical, small-molecule microarray, 635/667 nm fluorescence, primary screen (AID 1133); details: FGF2, fluorescence 635/667, higher = more signal
[7] = JC-1 mitochondrial potential readout, lung cancer cells – cell-based, A549, JC-1 fluorescence, basal, 24 h, 100 nL, profiling panel (AID 1138); details: higher = more signal;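 further: A549 lung adenocarcinoma cells under basal conditions with no added stimulus; test concentration not given here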
Lefty1 = Lefty1 protein binding to printed compounds – biochemical, small-molecule microarray, 635/667 nm fluorescence, primary screen (AID 1139); details: fluorescence 635/667, higher = more signal
[8] = system: wheat germ agglutinin (Triticum aestivum), Alexa647-labelled; assay: Alexa647-WGA lectin binding to printed small molecules – biochemical, small-molecule microarray, 635/667 nm fluorescence, artefact control for SMM control-protein annotation, profiling panel (AID 1140); details: WGA-A647 binding, 635 nm fluorescence, higher = more signal;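 further: score merges 667 nm feature emission with signal to noise over triplicate slides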
[9] = molecular target: Luciferin 4-monooxygenase (Photinus pyralis) (UniProt P08659); assay: inhibition of purified Photinus pyralis luciferase – biochemical, luminescence, purified enzyme, 2006 set, primary screen (AID 1141); details: purified firefly luciferase, SteadyGlo luminescence, 30 min; higher = more signal, called active from +8 up or from −8 down;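 further: cell-free assay with purified firefly luciferase at 100 ng per well in PBS; test concentration not given here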
[10] = system: Wnt5a (protein binding on small-molecule microarray); assay: small molecules binding Wnt5a protein – biophysical, small-molecule microarray, 635/667 nm fluorescence, primary screen (AID 1142); details: 635 nm fluorescence, higher = more signal;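 further: fluorescence read at 667 nm with signal to noise per printed feature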
[11] = ATP-based viability of Huh7 replicon cells – cell-based, CellTiter-Glo luminescence, basal, 48 h, cytotoxicity control for HCV replication inhibitor project, primary screen (AID 1143); details: higher = more signal, called active from +8 up or from −8 down;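 further: Huh7 hepatoma cells carrying a hepatitis C replication reporter with no stimulus; test concentration not given here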
[12] = Pseudomonas biofilm growth suppression – PAO1 strain, BacTiter-Glo luminescence, LB-PBS, primary screen (AID 1144); details: P. aeruginosa PAO1 biofilm, 12 h, higher = more signal
[13] = basal CRE-LacZ reporter activity in PC12 – cell-based, unstimulated, primary screen (AID 1145); details: no forskolin, luminescence, 4.5 h, higher = more signal, called active from +8 up or from −8 down
[14] = forskolin-driven CRE-LacZ activity in PC12 – cell-based, CRE-LacZ reporter, forskolin-stimulated, primary screen (AID 1146); details: luminescence, 4.5 h, higher = more signal, called active from +8 up or from −8 down;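 further: PC12 cells with 6xCRE LacZ reporter stimulated by forskolin 10 µM; beta-galactosidase reporter signal reflecting CREB driven transcription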
[15] = molecular target: Streptavidin (Streptomyces avidinii) (UniProt P22629); assay: compounds binding control protein streptavidin – biophysical, small-molecule microarray, 635/667 nm fluorescence, artefact control for SMM compound annotation, primary screen (AID 1147); details: higher = more signal;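 further: signal reflects streptavidin binding to arrayed compounds as a control protein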
[16] = probe aInhba binding on compound microarray – biochemical, small-molecule microarray, 635/667 nm fluorescence, primary screen (AID 1148); details: higher = more signal;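 further: score merges 667nm spot fluorescence with signal-to-noise for antibody binding to printed compounds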
Torsin-1A (Homo sapiens) [17] = molecular target: Torsin-1A (Homo sapiens) (UniProt O14656); assay: TOR1A wild-type binding on microarray – cell lysate, small-molecule microarray, lysate, 635/667 nm, primary screen (AID 1149); details: COS7 hTOR1A-WT lysate, 635 nm fluorescence, higher = more signal
Torsin-1A (Homo sapiens) [18] = molecular target: Torsin-1A (Homo sapiens) (UniProt O14656); assay: torsin A mutant lysate binding on microarrays – cell lysate, small-molecule microarray, COS7 lysate, 635/667 nm fluorescence, primary screen (AID 1150); details: COS7 hTOR1A mutant lysate, 635 nm fluorescence, higher = more signal;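 further: score pools 667 nm emission and signal to noise measuring lysate protein binding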
[19] = system: Sonic hedgehog protein (Shh); assay: Sonic hedgehog microarray binding compounds – biochemical, small-molecule microarray, 635/667 nm fluorescence, primary screen (AID 1151); details: 635 nm fluorescence, higher = more signal;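 further: Shh protein binding to compounds spotted on small-molecule microarray slides; score combines spot fluorescence intensity with signal-to-noise across triplicate slides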

Sequence of Luciferin 4-monooxygenase (Photinus pyralis) (P08659 whole entry, looked up): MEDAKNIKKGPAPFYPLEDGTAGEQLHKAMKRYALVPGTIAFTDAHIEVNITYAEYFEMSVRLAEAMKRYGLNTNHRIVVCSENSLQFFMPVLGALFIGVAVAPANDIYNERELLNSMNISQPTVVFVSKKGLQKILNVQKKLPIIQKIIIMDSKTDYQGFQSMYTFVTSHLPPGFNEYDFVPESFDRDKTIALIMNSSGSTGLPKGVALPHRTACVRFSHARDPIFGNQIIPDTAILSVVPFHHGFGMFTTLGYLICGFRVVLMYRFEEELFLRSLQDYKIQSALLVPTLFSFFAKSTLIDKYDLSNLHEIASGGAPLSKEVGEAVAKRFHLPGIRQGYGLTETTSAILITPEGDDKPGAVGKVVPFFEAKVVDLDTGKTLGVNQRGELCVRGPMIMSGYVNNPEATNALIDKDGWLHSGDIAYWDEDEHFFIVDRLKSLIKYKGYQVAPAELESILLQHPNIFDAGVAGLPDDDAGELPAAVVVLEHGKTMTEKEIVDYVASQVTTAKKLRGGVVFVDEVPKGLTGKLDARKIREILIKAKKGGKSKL
Sequence of Fibroblast growth factor 2 (Homo sapiens) (P09038 whole entry, looked up): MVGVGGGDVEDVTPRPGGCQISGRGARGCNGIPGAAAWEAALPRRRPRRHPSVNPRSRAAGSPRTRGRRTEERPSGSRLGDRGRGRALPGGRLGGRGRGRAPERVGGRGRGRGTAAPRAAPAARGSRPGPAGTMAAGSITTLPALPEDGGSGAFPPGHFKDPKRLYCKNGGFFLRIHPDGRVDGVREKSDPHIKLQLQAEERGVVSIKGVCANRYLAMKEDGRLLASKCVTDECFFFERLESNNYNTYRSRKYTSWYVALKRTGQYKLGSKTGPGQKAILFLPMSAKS
Sequence of Focal adhesion kinase 1 (Homo sapiens) (Q05397 whole entry, looked up): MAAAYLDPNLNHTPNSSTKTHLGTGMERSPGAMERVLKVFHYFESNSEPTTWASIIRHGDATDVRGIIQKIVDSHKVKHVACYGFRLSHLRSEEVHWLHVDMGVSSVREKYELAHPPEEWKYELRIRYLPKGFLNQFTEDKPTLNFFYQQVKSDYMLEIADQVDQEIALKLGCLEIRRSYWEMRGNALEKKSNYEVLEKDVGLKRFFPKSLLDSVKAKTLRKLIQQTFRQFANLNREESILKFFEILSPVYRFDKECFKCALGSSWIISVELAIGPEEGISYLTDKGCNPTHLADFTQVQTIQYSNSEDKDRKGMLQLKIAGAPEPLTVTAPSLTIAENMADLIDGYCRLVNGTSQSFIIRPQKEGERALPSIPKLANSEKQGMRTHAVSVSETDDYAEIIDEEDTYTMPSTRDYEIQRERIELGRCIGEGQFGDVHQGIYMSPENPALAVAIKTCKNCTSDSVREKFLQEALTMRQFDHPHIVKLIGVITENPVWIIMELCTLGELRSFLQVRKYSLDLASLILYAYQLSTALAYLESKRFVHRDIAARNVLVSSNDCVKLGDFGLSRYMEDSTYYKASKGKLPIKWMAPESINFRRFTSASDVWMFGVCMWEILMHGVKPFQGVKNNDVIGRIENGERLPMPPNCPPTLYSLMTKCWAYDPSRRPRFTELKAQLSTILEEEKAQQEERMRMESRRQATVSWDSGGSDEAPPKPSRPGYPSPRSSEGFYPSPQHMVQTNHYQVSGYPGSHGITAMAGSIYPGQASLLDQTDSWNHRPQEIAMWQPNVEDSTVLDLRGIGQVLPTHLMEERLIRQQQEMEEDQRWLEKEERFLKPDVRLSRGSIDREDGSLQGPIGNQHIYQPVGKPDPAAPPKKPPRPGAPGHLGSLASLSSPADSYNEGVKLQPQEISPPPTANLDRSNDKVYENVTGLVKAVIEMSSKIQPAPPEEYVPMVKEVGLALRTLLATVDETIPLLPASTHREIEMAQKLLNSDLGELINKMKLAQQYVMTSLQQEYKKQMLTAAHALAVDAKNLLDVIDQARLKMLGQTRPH
Sequence of Torsin-1A (Homo sapiens) (O14656 whole entry, looked up): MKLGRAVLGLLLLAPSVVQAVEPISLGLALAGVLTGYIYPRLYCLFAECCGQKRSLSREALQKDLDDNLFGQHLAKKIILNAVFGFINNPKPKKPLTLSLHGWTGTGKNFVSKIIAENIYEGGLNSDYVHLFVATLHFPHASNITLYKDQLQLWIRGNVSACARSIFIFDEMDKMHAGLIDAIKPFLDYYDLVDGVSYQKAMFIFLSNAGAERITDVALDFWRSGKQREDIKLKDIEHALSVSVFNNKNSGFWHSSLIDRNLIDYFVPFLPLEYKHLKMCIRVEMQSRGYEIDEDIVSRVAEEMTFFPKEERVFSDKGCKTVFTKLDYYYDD
Sequence of Follistatin (Homo sapiens) (P19883 whole entry, looked up): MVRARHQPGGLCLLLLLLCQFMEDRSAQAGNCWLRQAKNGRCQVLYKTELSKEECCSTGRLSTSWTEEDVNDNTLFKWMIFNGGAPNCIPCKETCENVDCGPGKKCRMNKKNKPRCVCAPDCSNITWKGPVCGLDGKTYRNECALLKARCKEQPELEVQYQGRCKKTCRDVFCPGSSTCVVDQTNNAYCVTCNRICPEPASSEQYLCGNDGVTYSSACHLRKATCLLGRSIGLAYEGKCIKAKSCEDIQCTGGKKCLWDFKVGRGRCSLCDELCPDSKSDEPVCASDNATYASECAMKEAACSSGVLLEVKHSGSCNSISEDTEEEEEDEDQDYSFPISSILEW
Sequence of Streptavidin (Streptomyces avidinii) (P22629 whole entry, looked up): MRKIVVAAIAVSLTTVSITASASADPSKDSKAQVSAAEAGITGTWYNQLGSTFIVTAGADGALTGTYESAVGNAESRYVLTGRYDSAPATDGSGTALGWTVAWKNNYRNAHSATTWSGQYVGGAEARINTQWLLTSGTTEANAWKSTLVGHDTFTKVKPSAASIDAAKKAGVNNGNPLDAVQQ

Row | Compound | composite z-score [1] | composite z-score [2] | composite z-score [3] | composite z-score [4] | composite z-score [5] | composite z-score [6] | z-score [7] | composite z-score (Lefty1) | composite z-score [8] | z-score [9] | composite z-score [10] | z-score [11] | z-score [12] | z-score [13] | z-score [14] | composite z-score [15] | composite z-score [16] | composite z-score (Torsin-1A (Homo sapiens) [17]) | composite z-score (Torsin-1A (Homo sapiens) [18]) | composite z-score [19]
1 | C[C@@H](OCc1ccccc1)C1NC(=O)[C@@]23C(=O)N[C@@H](Cc4ccccc4)C2[C@H](C)[C@@]2(C)O[C@H]2C3/C=C/C/C=C\CNC(=O)[C@H](Cc2ccccc2)NC1=O (stereo not given in full) | 0.276 | -0.197 | -0.422 | 0.569 | 0.793 | 0.803 | -0.227 | 0.557 | -0.228 | -3.26 (inactive) | -0.0187 | -3.97 (inactive) | 0.541 (inactive) | 5.48 (inactive) | -0.164 (inactive) | -0.85 | 0.0131 | -0.258 | 0.293 | 1.07
2 | C=CCC(OC(C)=O)[C@@H]1[C@@H](N(Cc2ccc(-c3cccc(C(F)(F)F)c3)o2)C(=O)Cc2ccc(F)cc2)c2cc(OCCCO)ccc2N1C(=O)c1ccc2ccccc2n1 (stereo not given in full) | -0.255 | -0.732 | -0.153 | -1.12 | 0.67 | -0.0898 | 0.898 | -0.286 | -0.375 | -0.1 (inactive) | -0.123 | -0.0676 (inactive) | -0.147 (inactive) | 0.134 (inactive) | 1.5 (inactive) | -0.127 | -0.176 | -0.187 | -0.326 | 0.244
3 | O=C1O[C@H](c2ccccc2)[C@H](c2ccccc2)N2[C@H]1[C@@H](C(=O)NC[C@H](O)c1ccccc1)[C@]1(C(=O)Nc3ccc(C#CCCO)cc31)[C@H]2c1ccccc1OCCO | 1.6 | 1.18 | 0.746 | 0.812 | 1.1 | 0.419 | -0.223 | 1.39 | 0.593 | 0.597 (inactive) | -0.24 | -1.9 (inactive) | -0.491 (inactive) | -0.141 (inactive) | -0.27 (inactive) | -0.0243 | 0.0633 | 0.898 | 1.01 | 1.97
4 | CCc1cccc(NC(=O)O[C@H]2[C@H](OC(=O)Nc3ccc4c(c3)OCO4)[C@H](OC(=O)Nc3ccc4c(c3)OCO4)[C@@H](OC)O[C@@H]2CO)c1 | 2.14 | 1.24 | -0.164 | 0.97 | 0.987 | 0.0183 | -0.308 | 0.478 | 0.815 | -10.5 (active) | 0.322 | -4.18 (inactive) | -0.373 (inactive) | -0.3 (inactive) | -0.321 (inactive) | 0.0602 | 0.0497 | 0.138 | 0.97 | 1.91
5 | C=C(COC)/C(=C/C[C@@H](OC(C)=O)c1ccccc1OCCO)c1cc(C(=O)OC)ccc1OC | 2.21 | 0.461 | -0.102 | -0.325 | 0.569 | 0.36 | 1.75 | 0.624 | 0.344 | -1.47 (inactive) | 0.143 | -1 (inactive) | -0.765 (inactive) | 11.4 (active) | 0.323 (inactive) | -0.333 | -0.188 | 0.237 | 0.612 | 0.94
6 | CC(C)C[C@@H]1NC(=O)[C@H]2C[C@@H](C(=O)NCCCCCNC(=O)CS)[C@@H](c3ccc(O)cc3)N2C1=O | 2.05 | 1.24 | 1.19 | 0.201 | 1.33 | 1.62 | -1.22 | 0.497 | 0.408 | -1.76 (inactive) | 0.702 | -0.153 (inactive) | -0.215 (inactive) | 0.135 (inactive) | -0.908 (inactive) | 0.413 | -0.116 | 0.6 | 0.997 | 1.35
7 | C=CC(CO)NC(=O)OCC1c2ccccc2-c2ccccc21 (stereo not given) | 0.311 | 0.421 | 0.476 | 0.578 | 0.763 | 0.415 | 0.02 | 0.618 | -0.105 | -0.409 (inactive) | 0.237 | 0.0812 (inactive) | 0.219 (inactive) | 1.03 (inactive) | 0.584 (inactive) | 0.0333 | -0.183 | 0.743 | 0.724 | 0.775
8 | CC(C)[Si](C#CCCCC#N)(O[C@H](c1ccccc1)c1cn([C@H](C)c2ccccc2)nn1)C(C)C | 0.67 | 0.893 | -0.0546 | 0.464 | 0.661 | 0.286 | 2.34 | 0.739 | 0.0425 | -0.863 (inactive) | 0.0952 | -1.75 (inactive) | -0.0514 (inactive) | -0.23 (inactive) | 0.301 (inactive) | 0.492 | 0.0183 | 0.0529 | 0.28 | 1.09
9 | COC(=O)[C@@]1(CCC(=O)OC(C)(C)C)N=C(c2ccc(OCCCO)cc2)O[C@H]1c1ccccc1CN=[N+]=[N-] | 0.656 | 0.0163 | -0.0599 | 0.0201 | 0.663 | 0.442 | 0.895 | -0.756 | 0.249 | -0.488 (inactive) | 0.113 | -2.35 (inactive) | -0.0281 (inactive) | 1.94 (inactive) | -1.55 (inactive) | -0.139 | 0.241 | -0.193 | 0.261 | 0.339
10 | COCCOC(=O)N1C(=O)[C@@]2(c3cc(C#CCC(C(=O)OC)C(=O)OC)ccc31)[C@H](c1ccc(OCCO)cc1)N1[C@H](c3ccccc3)[C@H](c3ccccc3)OC(=O)[C@H]1[C@@H]2C(=O)N1CCCCCCC1 | 1 | 1.21 | 0.899 | 0.686 | 1.5 | 0.614 | -0.83 | 0.958 | 1.37 | -1.62 (inactive) | 0.803 | -1.67 (inactive) | -0.147 (inactive) | -0.467 (inactive) | -0.553 (inactive) | 2.53 | 1.91 | 2.42 | 1.98 | 1.58
11 | Cc1ccc(S[C@]2(C(=O)NCCCN(C)C)CC(=O)N(Cc3ccccc3Cl)[C@@H]2c2ccc(CO)cc2I)cc1 | -0.704 | -0.522 | 0.404 | -1.05 | -0.667 | -1.09 | 0.935 | -0.767 | 1.17 | -0.543 (inactive) | -0.256 | -0.826 (inactive) | 0.601 (inactive) | 0.0924 (inactive) | 0.752 (inactive) | -0.245 | -0.157 | -0.601 | -0.679 | -0.995
12 | COC(=O)[C@H](Cc1ccc(O)cc1)N1CC2=CCCC=C[C@@H]2[C@H]1[C@H](O)Cc1ccccc1 | 0.0409 | -0.24 | -0.0148 | 0.92 | 0.359 | 0.348 | -0.934 | 0.58 | 0.216 | -1.63 (inactive) | 0.0799 | -0.567 (inactive) | -1.21 (inactive) | 2.13 (inactive) | 1.24 (inactive) | -0.53 | 0.0108 | -0.246 | -0.0258 | 0.33
